High-throughput results as filed in PubChem.
The full list was thinned out, with hits kept by preference.
ROS inducer – raises reactive oxygen species in U2OS cancer cells; ROS induction (% of piperlongumine), % at 10 µM; actives 2% (n = 46,000); U2OS ROS induction, H2DCF-DA fluorescence; in the data active = ROS induction above about 79%, passing the limit was not always enough
Each line names hits and unclear results; the compound was inactive in the other large screens.

C[C@H]1CN([C@@H](C)CO)C(=O)c2cccc(NC(=O)c3ccc(-c4nccs4)cc3)c2O[C@H]1CN(C)Cc1ccc(C(F)(F)F)cc1	ROS inducer 109
C[C@@H]1CN([C@H](C)CO)C(=O)c2cc(NC(=O)Cc3cn(C)c4ccccc34)ccc2O[C@H]1CN(C)Cc1ccc(-c2ccccc2)cc1	none
CC1CCCCC1NC(=O)c1cnn2c(C(F)(F)F)cc(-c3ccccc3)nc12 (centres undefined)	ROS inducer 134.1
CCOC(=O)Cc1c(C)[nH]c(C(=O)OCC)c1CC(=O)OCC	none
Cc1cc(C)c2c(CC(=O)NCc3ccco3)coc2c1	none
C[C@@H]1CN([C@H](C)CO)C(=O)c2cc(NS(=O)(=O)c3ccccc3)ccc2O[C@@H]1CN(C)S(=O)(=O)c1ccccc1	none
Cc1cc(Cl)c(OCCCSc2nc(C)cc(=O)[nH]2)c(Br)c1	none
COc1cccc(C(=O)Nc2cccc(OCC(=O)O)c2)c1	none
CCOc1ccc(S(=O)(=O)NCC(=O)O)cc1	none
C[C@@H]1CN([C@H](C)CO)C(=O)c2cccc(NC(=O)c3ccc(-c4nccs4)cc3)c2O[C@@H]1CN(C)S(=O)(=O)c1ccc(F)cc1	none
C[C@H]1CN([C@@H](C)CO)C(=O)Cc2cc(NS(=O)(=O)c3cn(C)cn3)ccc2O[C@H]1CN(C)Cc1ccccc1	none
COc1ccc(CCNc2ccncn2)cc1OC	none
COc1ccc(-c2cc(C(=O)NC3CCCC3)c3ccccc3n2)cc1	none
CCCCS(=O)CSc1nc(-c2cccs2)cc(-c2ccccc2)c1C#N (centres undefined)	none
C[C@@H]1CN([C@@H](C)CO)C(=O)c2cc(NS(=O)(=O)c3ccc(F)cc3)ccc2O[C@@H]1CN(C)C(=O)Nc1ccc(C(F)(F)F)cc1	none
C[C@H]1CN([C@@H](C)CO)C(=O)Cc2cc(NC(=O)Cc3cn(C)c4ccccc34)ccc2O[C@@H]1CN(C)S(=O)(=O)c1ccc(F)cc1	ROS inducer 88.7
Cc1ccc(N(C(C)C(=O)Nc2cccc(Cl)c2Cl)S(C)(=O)=O)cc1 (centres undefined)	none
C[C@@H]1CN([C@H](C)CO)C(=O)c2cc(NC(=O)NC3CCCCC3)ccc2O[C@H]1CN(C)S(=O)(=O)c1ccc(Cl)cc1	none
C[C@H]1CN([C@@H](C)CO)C(=O)Cc2cc(NC(=O)Cc3ccccc3)ccc2O[C@H]1CN(C)Cc1ccc(Oc2ccccc2)cc1	none
C[C@H]1CN([C@@H](C)CO)C(=O)c2cc(NC(=O)Cc3cn(C)c4ccccc34)ccc2O[C@@H]1CN(C)Cc1ccc(-c2ccccc2)cc1	ROS inducer 152.8
COc1cc(-c2nnc(SCC(=O)c3cccc([N+](=O)[O-])c3)n2-c2ccccc2)cc(OC)c1OC	ROS inducer 95
COc1ccc(-c2nnc(SCC(=O)c3ccc(F)cc3)n2-c2ccccc2)cc1OC	none
C[C@@H]1CN([C@H](C)CO)C(=O)Cc2cc(NC(=O)Nc3ccccc3)ccc2O[C@@H]1CN(C)Cc1ccc(C(=O)Nc2ccccc2N)cc1	ROS inducer 102.2
COc1ccc(/C=N/NC(=O)c2cccc(C(=O)NO)c2)cc1O	none
COC(=O)COc1cccc(NC(=O)c2ccc(Br)cc2)c1	none
COc1ccc(CN(C)C[C@@H]2Oc3ccc(NC(=O)Cc4ccccc4)cc3CC(=O)N([C@@H](C)CO)C[C@@H]2C)cc1	none
Cc1cc(C(=O)Nc2cccc3c2O[C@@H](CN(C)Cc2ccc(-c4ccccc4)cc2)[C@@H](C)CN([C@H](C)CO)C3=O)n(C)n1	none
CC(C)(C)c1csc(-c2ccc(-c3cccs3)s2)n1	none
C[C@H](CO)N1C[C@H](C)[C@H](CN(C)S(=O)(=O)c2ccccc2)Oc2ccc(NC(=O)Cc3cn(C)c4ccccc34)cc2CC1=O	none
COc1ccc(NC(=O)N(C)C[C@H]2Oc3c(NC(=O)CCCCCC(=O)Nc4ccccc4N)cccc3C(=O)N([C@H](C)CO)C[C@@H]2C)cc1	none
COc1cc(/C=C/C(=O)CC(=O)/C=C/c2ccc(O)c(OC)c2)ccc1O	none
CCn1c(SCC(=O)Nc2ccccc2)nc2ccc(I)cc2c1=O	ROS inducer 109
CNC[C@H]1Oc2c(NS(=O)(=O)c3ccc(OC)cc3)cccc2C(=O)N([C@H](C)CO)C[C@@H]1C	none
C=CCNC(=O)c1cnn2c(C(F)(F)F)cc(-c3cccs3)nc12	none
COc1ccccc1-n1c(SCC(=O)Nc2ccccc2C)nc2ccc(I)cc2c1=O	none
O=C1/C(=C/c2ccc3ccccc3c2)COc2ccccc21	ROS inducer 102.7
COc1cc(-c2nnc(SCC(=O)c3ccc(Cl)cc3)n2-c2ccccc2)cc(OC)c1OC	none
O=C(NCc1cc(F)cc2c1OCOC2)c1cnc2ccccc2n1	none
C[C@H]1CN([C@@H](C)CO)C(=O)c2cccc(NC(=O)c3ccc(-c4nccs4)cc3)c2O[C@H]1CN(C)Cc1ccc(Oc2ccccc2)cc1	none
C[C@@H]1CN([C@H](C)CO)C(=O)c2cc(NC(=O)CCCCCC(=O)Nc3ccccc3N)ccc2O[C@@H]1CN(C)Cc1ccc(Cl)c(Cl)c1	none
C[C@H](CO)N1C[C@H](C)[C@H](CN(C)C(=O)Nc2ccc(F)cc2)Oc2ccc(NC(=O)Nc3ccc(F)cc3)cc2CC1=O	none
C=C1C(=O)O[C@@H]2[C@H]1[C@H](O)C[C@]1(C)[C@@H](O)CC=C(C)[C@@H]21	none
C[C@@H]1CN([C@@H](C)CO)C(=O)Cc2cc(NS(=O)(=O)c3cccs3)ccc2O[C@@H]1CN(C)C	ROS inducer 128.3
COCCOC(=O)N1C(=O)[C@@]2(c3cc(C#CC4=CCCCC4)ccc31)[C@H](C(=O)N1CCc3cc(OC)c(OC)cc3C1)[C@H]1C(=O)O[C@H](c3ccccc3)[C@H](c3ccccc3)N1[C@@H]2c1ccc(O)cc1	none
